The whole screen tested about 140,000 compounds, of which about 4,300 (3.1%) were called active. Roughly 21% stayed inconclusive and do not appear here. The entries come from a sample that favours actives as a whole. A number with no mark means an inactive call.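 Rule for the calls: active = readout at or below -70, meaning at least 70% loss of cells showing the perinucleolar compartment, a nuclear body marking cancer cells; inconclusive = readout between -30 and a set limit; inactive = the rest.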

The experiment in a line: High Content Assay for Compounds that inhibit the Assembly of the Perinucleolar Compartment.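 Note: plate controls were DMSO wells for no effect and camptothecin positive control wells for full effect.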 The following applies: PC3M PTB-GFP, PNC prevalence imaging, 16 h; at 10 µM; active compounds read low. Summed up:
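Read-out is percentage of cells bearing a perinucleolar compartment, from automated 20x imaging of fixed, Hoechst-stained PC3M PTB-GFP cells. Cells were seeded 4 h, then exposed 16 h to compound (23 nl of library stock) in duplicate plates.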
Consider `COc1ccc(OCC(=O)N2CCOCC2)cc1`, for which the activity change (PNC), negative = inhibition is -29.5%.
Under `COc1ccc(CNC(=O)CCCn2nc(C)c([N+](=O)[O-])c2C)cc1` stands 1.72%; under `CCOc1ccc2[nH]c(=O)c(CN(Cc3nnnn3Cc3ccccc3)CC3CCCO3)cc2c1` (configuration not stated), -2.29%; under `COc1ccc(CC(=O)Nc2ccc(C(=O)NC(C)(C)C)cc2)cc1`, -85% (active).
As for `COc1ccc(C(=O)CN(C(=O)c2ccc(Cl)cc2)N2C(=O)c3ccccc3C2=O)cc1`, the activity change (PNC), negative = inhibition was -9.88%.
Regarding `CC(NC(=O)Nc1ccccc1)c1ccccc1` (configuration not stated), the activity change (PNC), negative = inhibition was -11.3%.
Regarding `CS(=O)(=O)c1sc2nc(-c3ccccc3)cc(-c3ccccc3)c2c1N`, the activity change (PNC), negative = inhibition is 18.6%.
Under `COc1cc(OC)cc(C(=O)NCCSCc2ccco2)c1` stands -94.6% (active).
For `Cc1cc(NC(=O)COC(=O)COc2ccc(Cl)cc2C)c([N+](=O)[O-])cc1C`, the activity change (PNC), negative = inhibition was -20.6%.
Under `COc1ccccc1NC(=O)C1=C(C)Nc2ncnn2C1c1ccc(C)o1` (configuration not stated) stands -27.1%.
In the case of `Cc1nnnn1/C(=C\c1ccccc1)C(=O)OCC(=O)N1CC2(C)CC1CC(C)(C)C2` (configuration not stated), the activity change (PNC), negative = inhibition was 23.1%.
Under `Cc1ccc(NC(=O)c2oc(=O)c3ccccc3c2-c2ccccc2)c(C)c1` stands 36.6%.
Under `CC(C)(C)NC(=O)c1cccc(NC(=O)Cc2ccc(Br)cc2)c1` stands -14.3%.
In the case of `Nc1cccc(-c2cc(-c3ccccc3)nc(-c3cccc(N)c3)n2)c1`, the activity change (PNC), negative = inhibition is -112% (active).
`COc1cc(/C=N/O)ccc1OCc1ccc([N+](=O)[O-])cc1`: the activity change (PNC), negative = inhibition is 15.8%.
Under `CCC(=O)NCCc1nc2ccccc2n1CC` stands 14%; under `COc1ccc(/C=C/C(=O)OCC(=O)Nc2cccc(Oc3ccccc3)c2)c(OC)c1`, 25.2%.
Under `Cc1[nH]c2ccccc2c1C(=O)COC(=O)c1c(-c2ccccc2)noc1C` stands -121% (active); under `COCCCNC(=S)NC(=O)c1ccccc1`, -29.6%; under `COc1ccccc1OCc1ccc(C(=O)N2CCN(C)CC2)o1`, -19.3%.
For `CCCCC(=O)Nc1ccc(C(=O)NCCCn2ccnc2)cc1`, the activity change (PNC), negative = inhibition was 40.1%.
Under `C=CCOc1ccc(/C=N/NC(=O)C(C)Sc2ccccn2)cc1OCC` (configuration not stated) stands 17.5%; under `Cc1ccccc1OCC(=O)Nc1nc(C)c(C(=O)N(C)C)s1`, -15.1%.
Under `Cc1ccc(C)c(S(=O)(=O)N2CC(=O)Nc3ccccc32)c1` stands -86.7% (active).
Under `O=C(COC(=O)c1c2c(nc3ccccc13)CCCC2)c1ccc(Br)s1` stands 17.9%; under `Cc1cc(C)n(C(=O)c2ccc(S(=O)(=O)N3CCCC3)cc2)n1`, 5.75%; under `CCCOc1ccc(NC(=O)CC2C(=O)N(C)C(=S)N2Cc2ccc3c(c2)OCO3)cc1` (configuration not stated), -134% (active).
For the compound `CC(C)n1c(NCc2c[nH]c3ccccc23)nc2ccccc21`, the activity change (PNC), negative = inhibition was -100% (active).
In the case of `CN1CCC(=NNC(=O)c2ccc(N(Cc3ccc(Cl)cc3)S(C)(=O)=O)cc2)CC1`, the activity change (PNC), negative = inhibition was -4.47%.
`CCc1ccc(C(=O)OCC(=O)Nc2cccc(S(=O)(=O)NC3=NCCCCC3)c2)cc1`: the activity change (PNC), negative = inhibition was 14.5%.
With `CC(NC(=O)c1cc(-c2ccccc2)on1)c1ccccc1` (configuration not stated), the activity change (PNC), negative = inhibition was -97.3% (active).
Under `NS(=O)(=O)c1cc(C(=O)NCCOc2ccccc2)c(Cl)cc1Cl` stands -9.28%; under `CC(C)C(C)NC(=O)COc1ncnc2ccccc12` (configuration not stated), 23%.
`CCCC(=O)Nc1ccc(C(=O)N/N=C/c2ccc[nH]2)cc1`: the activity change (PNC), negative = inhibition was -29.4%.
Turning to `O=C(Nc1ccc2c(c1)OCCO2)c1ccncc1`, the activity change (PNC), negative = inhibition is -27.2%.
Under `COc1ccccc1-c1nnc(SCC(=O)Nc2cc(C)on2)o1` stands -4.25%; under `CS(=O)(=O)N(Cc1ccc(Cl)cc1)c1ccc(C(=O)NCCSCc2ccco2)cc1`, 22.9%; under `O=C(N/N=C/c1coc2ccccc2c1=O)c1cc2ccccc2o1`, 11%.
Under `Cc1nn(-c2ccccc2)c(Cl)c1/C=C/C(=O)c1ccc(O)cc1` stands -91.6% (active); under `Cc1ccc(NC(=O)NC(=O)N(C2CCCCC2)S(=O)(=O)c2ccccc2)cc1`, 8.69%.
Under `Cc1ccc(S(=O)(=O)NCC(=O)N2CCN(c3ccccn3)CC2)cc1` stands -10%; under `Cc1ccc(-n2ccc(=O)c(C(=O)O)n2)cc1`, -18.4%; under `CCOc1cccc(-c2nnc3sc(COc4ccc(OC)cc4)nn23)c1`, -29.7%.
On to `C=CCn1c(SCc2ccc(Cl)c(Cl)c2)nnc1C(CO)NC(=O)c1ccc(OC)cc1` (configuration not stated), for which the activity change (PNC), negative = inhibition is -102% (active).
Under `COc1ccc(/C(N)=N/OC(=O)CCCc2ccccc2)cc1` stands -16.1%; under `CSCCC(Nc1ccc(S(=O)(=O)N2CCOCC2)cc1[N+](=O)[O-])C(=O)OCC(=O)N(C(C)C)C(C)C` (configuration not stated), -25.5%; under `CCCCc1cc(=O)oc2cc(C)cc(OCc3nn[nH]n3)c12`, 9.68%.
